# PubChem BioAssay (EPA / NIEHS)
# Activity calls are given as the source filed them. Rule for the calls: active = hit-call score of the fitted dose curve at least 0.9, where 1 is the maximum; inactive = score below 0.9.
# Read-out: CD40, CD40 (gene 958)
# Assay: BSK_LPS_CD40: BioMAP Diversity Plus: LPS Assay for CD40 Biomarker Activity (AID 2283076)
# Details: primary human HUVEC with PBMC; actives raise or lower the signal
# Method: BSK_LPS is a cell-based, multiplexed-readout assay that uses umbilical vein endothelium and peripheral blood mononuclear cells, a human vascular primary cell co-culture, with measurements taken at 24 hours after chemical dosing in a 96-well plate.BSK_LPS_CD40 is an assay component measured in the BSK_LPS assay. It measures CD40 antibody related to regulation of gene expression using ELISA technology.Data from the assay component BSK_LPS_CD40 was analyzed into 1 assay endpoint. This assay endpoint, BSK_LPS_CD40, was analyzed with bidirectional fitting relative to DMSO as the negative control and baseline of activity. Using a type of binding reporter, gain or loss-of-signal activity can be used to understand changes in the signaling as they relate to the gene CD40. Furthermore, this assay endpoint can be referred to as a primary readout, because this assay has produced multiple assay endpoints where this one serves a signaling function. To generalize the intended target to other relatable targets, this assay endpoint is annotated to the cytokine intended target family, where the subfamily is inflammatory factor.
# The levels of cell surface (or secreted, indicated by the prefix "s") biomarker endpoints were measured by ELISA. Overt cytotoxicity to cells in confluent adherent cultures (all systems other than the BT system) was assessed by measuring total protein levels using sulforhodamine B (SRB) staining in parallel cultures at the time of biomarker measurements, indicated as SRB endpoints. For proliferation assays for adherent cell types, individual cell types are cultured at sub-confluence and relative cell numbers quantified by SRB staining at time points optimized for each system (48 h: 3C and CASM3C systems; 72 h: BT and HDF3CGF systems; 96 h: SAg system). SRB was performed by staining cells with 0.1% SRB after fixation with 10% TCA and reading wells at 560 nm.Viability and proliferation of PBMC (T cells) was quantified by Alamar Blue reduction for the SAg and BT systems. For PBMC viability (referred to as PBMC Cytotoxicity within the assay endpoint names), cells were plated (75,000/well in a 96-well plate) and then chemical samples added for 1 h before addition of activators, SEB and TSST-1 (20 ng/mL final concentration each). Cells were incubated for 90 h. Then, Alamar Blue (20 uL/well) (Invitrogen, Cat DAL1100) was added for 6 h, and the plates were read with a fluorescence microplate reader at 546/580 nm (excitation/emission). For PBMC proliferation, cells were plated and activated as above but incubated for only 16 h prior to addition of Alamar Blue. Plates were read after 6 h.
Compound,AC50,outcome
CCCCN(CC)c1c([N+](=O)[O-])cc(C(F)(F)F)cc1[N+](=O)[O-],34.2 µM (active),
Nc1nc(N)nc(NC2CC2)n1,,inactive
CCCOc1nn(C(=O)NS(=O)(=O)c2ccccc2C(=O)OC)c(=O)n1C,,inactive
CC(C1CC1)C(O)(Cn1cncn1)c1ccc(Cl)cc1 (stereo not given),,inactive
CNC(=O)ON=C(C)SC,,inactive
COP(=O)(NC(C)=O)SC (stereo not given),,inactive
CC(=NC#N)N(C)Cc1ccc(Cl)nc1,,inactive
CSc1nnc(C(C)(C)C)c(=O)n1N,,inactive
C[N+]1(C)CCCCC1,,inactive
CN(C)[C@@H]1C(=O)C(C(N)=O)=C(O)[C@@]2(O)C(=O)C3=C(O)c4c(O)cccc4[C@@](C)(O)[C@H]3[C@H](O)[C@@H]12,,inactive
COP(=O)(OC)SCn1c(=O)oc2cc(Cl)cnc21,19.8 µM (active),
CCc1cccc(CC)c1N(COC)C(=O)CCl,13.8 µM (active),
CC(Oc1cccc(Cl)c1)C(=O)O (stereo not given),,inactive
CNC(=O)ON=C(SC)C(=O)N(C)C,,inactive
CN(C)NC(=O)CCC(=O)O,,inactive
O=C(O)c1cc(Oc2ccc(C(F)(F)F)cc2Cl)ccc1[N+](=O)[O-],,inactive
CCOC(=O)COc1cc(-c2nn(C)c(OC(F)F)c2Cl)c(F)cc1Cl,,inactive
C#CC(C)(C)NC(=O)c1cc(Cl)cc(Cl)c1,,inactive
C=C(C)[C@H]1Cc2c(ccc3c2O[C@@H]2COc4cc(OC)c(OC)cc4[C@@H]2C3=O)O1,6.01 µM (active),
CCOP(=O)(NC(C)C)Oc1ccc(SC)c(C)c1 (stereo not given),,inactive

Compound,AC50,outcome
C[Si](Cn1cncn1)(c1ccc(F)cc1)c1ccc(F)cc1,,inactive
CCOC(=O)CC(SP(=O)(OC)OC)C(=O)OCC (stereo not given),,inactive
CCc1cccc(C)c1N(C(=O)CCl)C(C)COC (stereo not given),17.5 µM (active),
CN1COCN(Cc2cnc(Cl)s2)C1=N[N+](=O)[O-],,inactive
CSC1=N[C@@](C)(c2ccccc2)C(=O)N1Nc1ccccc1,,inactive
C#CCC1=C(C)C(OC(=O)C2C(C=C(C)C)C2(C)C)CC1=O (stereo not given),20 µM (active),
Cc1nn(-c2cc(NS(C)(=O)=O)c(Cl)cc2Cl)c(=O)n1C(F)F,,inactive
CCOP(=S)(OCC)Oc1ccc([N+](=O)[O-])cc1,16.7 µM (active),
COP(=O)(OC)C(O)C(Cl)(Cl)Cl (stereo not given),,inactive
CCOP(=S)(OCC)OC(Cl)C(Cl)(Cl)Cl (stereo not given),,inactive
CC1=NNC(=O)N(/N=C/c2cccnc2)C1,,inactive
CCCSP(=O)(OCC)SCCC,,inactive
CON=C(C(=O)OC)c1ccccc1CON=C(C)c1cccc(C(F)(F)F)c1,13.5 µM (active),
N#CSCSC#N,5.33 µM (active),
CCC(=NOC/C=C/Cl)C1=C(O)CC(C2CCOCC2)CC1=O (stereo not given),,inactive
Nc1c(Cl)cc([N+](=O)[O-])cc1Cl,,inactive
COc1cc(OC)nc(Sc2cccc(Cl)c2C(=O)O)n1,,inactive
CC(C)[C@H](C(=O)O[C@H](C#N)c1cccc(Oc2ccccc2)c1)c1ccc(Cl)cc1,,inactive
CCOP(=S)(OCC)Oc1ccc2c(C)c(Cl)c(=O)oc2c1,,inactive
CCCCOC(=O)[C@@H](C)Oc1ccc(Oc2ccc(C#N)cc2F)cc1,,inactive
